This is part of a sample that, as a whole, favours compounds with a hit. Of some 79,000 tested, about 15% had one in any assay. A number with no mark means an inactive call. Active and inactive are the calls of the source. Cut-off read from the data, not from the text of the source: active = growth inhibition above about 70%; inactive = the rest.
Columns and labels:
[1] = NCI Yeast Anticancer Drug Screen. Data for the rad52 strain (AID 147);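 note: 0% = growth of vehicle-treated control cultures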; details: S. cerevisiae rad52 mutant growth inhibition, hits give high values
Procedure, shortened: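 Genetically altered yeast (DNA damage repair defect) treated with compound; inhibition calculated relative to vehicle.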

[2] = NCI Yeast Anticancer Drug Screen. Data for the wt1 strain (AID 149);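 note: 0% = growth of vehicle-treated wt1 cultures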; details: S. cerevisiae wt1 strain (SPY 50644) growth inhibition, hits give high values
Procedure, shortened: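 Readout: yeast growth inhibition, normalised to vehicle controls, in the wt1 strain exposed to test compounds.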

[3] = NCI Yeast Anticancer Drug Screen. Data for the rad50EPP+ strain (AID 151);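 note: 0% = growth of vehicle-treated control cultures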; details: S. cerevisiae rad50 mutant strain, hits give high values
Procedure, shortened: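 Strain rad50EPP+; compound exposure; % growth inhibition vs vehicle.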

[4] = NCI Yeast Anticancer Drug Screen. Data for the mgt1 strain (AID 153); details: S. cerevisiae mgt1 mutant growth inhibition, hits give high values
Procedure, shortened: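 Read-out: yeast growth inhibition vs vehicle control. Strain mgt1, drawn from a panel altered in DNA damage repair or cell cycle control.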

[5] = NCI Yeast Anticancer Drug Screen. Data for the rad50 strain (AID 155);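 note: 0% = growth of vehicle-only cultures of the same strain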; details: S. cerevisiae rad50 strain growth inhibition, hits give high values
Procedure, shortened: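 Compounds were tested on a yeast strain with an engineered DNA damage repair alteration; the reported value is growth inhibition normalised to vehicle treatment.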

[6] = NCI Yeast Anticancer Drug Screen. Data for the mec2-1 strain (AID 157); details: S. cerevisiae mec2-1 strain, hits give high values
Procedure, shortened: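 Cells of the genetically defined mec2-1 yeast strain are incubated with test compound. Inhibition of growth is calculated against vehicle-treated controls.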

[7] = NCI Yeast Anticancer Drug Screen. Data for the rad14 strain (AID 159);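 note: 0% = growth of vehicle-treated control cultures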; details: S. cerevisiae rad14 strain growth inhibition, hits give high values
Procedure, shortened: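 Compound-treated yeast with a defined DNA-repair lesion; growth inhibition normalised to vehicle-treated cultures.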

[8] = NCI Yeast Anticancer Drug Screen. Data for the sgs1 mgt1 strain (AID 161);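 note: 0% = growth of cultures given vehicle only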; details: S. cerevisiae sgs1 mgt1 strain, hits give high values
Procedure, shortened: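 Inhibition of yeast growth, normalised to vehicle-treated controls, is reported for a strain bearing genetic alterations in DNA damage repair.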

[9] = NCI Yeast Anticancer Drug Screen. Data for the CLN2oe strain (AID 163);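 note: 0% = growth of vehicle-only control cultures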; details: S. cerevisiae CLN2oe strain, hits give high values
Procedure, shortened: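 Strain altered in cell-cycle control, incubated with compound; growth compared to solvent-treated controls.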

[10] = NCI Yeast Anticancer Drug Screen. Data for the cln2 rad14 strain (AID 165);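 note: 0% = growth equal to vehicle treated cultures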; details: S. cerevisiae cln2 rad14 strain, hits give high values
Procedure, shortened: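 The screen exposed genetically defined yeast (cln2 rad14) to test compounds and scored growth inhibition relative to vehicle-treated controls.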

[11] = NCI Yeast Anticancer Drug Screen. Data for the bub3 strain (AID 167); details: S. cerevisiae bub3 mutant strain, hits give high values
Procedure, shortened: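 Growth of a checkpoint-deficient yeast mutant is measured after compound exposure. Values represent inhibition relative to vehicle.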

[12] = NCI Yeast Anticancer Drug Screen. Data for the wt2 strain (AID 169);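 note: 0% = growth of vehicle-treated yeast cultures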; details: S. cerevisiae wt2 strain growth inhibition, hits give high values
Procedure, shortened: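 Steps: yeast strain treated with compound; growth recorded; inhibition calculated relative to cultures given vehicle alone.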

[13] = NCI Yeast Anticancer Drug Screen. Data for the mlh1 strain (AID 171);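 note: 0% = growth of vehicle-treated control cultures of the same strain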; details: S. cerevisiae mlh1 strain growth inhibition, hits give high values
Procedure, shortened: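 Yeast screen: mutant strain plus compound, growth scored against vehicle control wells.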

[14] = NCI Yeast Anticancer Drug Screen. Data for the sgs1 strain (AID 173);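 note: 0% = growth of vehicle-only control cultures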; details: S. cerevisiae sgs1 mutant, hits give high values
Procedure, shortened: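 Inhibition of yeast growth served as the measure. The mutant strain was treated with each compound, and growth was normalised to cultures receiving vehicle alone.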

[15] = NCI Yeast Anticancer Drug Screen. Data for the mlh1 rad18 strain (AID 175); details: S. cerevisiae mlh1 rad18 strain growth inhibition, hits give high values
Procedure, shortened: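 Compound-treated yeast growth, normalised to vehicle controls. Strain bears defined DNA repair mutations.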

[16] = NCI Yeast Anticancer Drug Screen. Data for the rad18 strain (AID 177); details: S. cerevisiae rad18 mutant growth inhibition, hits give high values
Procedure, shortened: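 Inhibition values reflect reduced yeast growth compared with vehicle-treated controls, using a strain engineered with a DNA damage repair defect.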

[17] = at 5.0 µM (retest, dose inferred, filed as 0.5)
[18] = at 50.0 µM (retest, dose inferred, filed as 5.0)

## CCCCC/C(=C(\C#N)C(=O)OCC)c1ccccc1
[1]; at 1.2 µM
  growth inhibition: -2%
[1]; at 3.7 µM
  growth inhibition: -1%
[1]; at 11.0 µM
  growth inhibition: 1%
[1]; at 33.0 µM
  growth inhibition: 7%
[1]; at 100.0 µM
  growth inhibition: 9%
[2]; at 1.2 µM
  growth inhibition: -2%
[2]; at 3.7 µM
  growth inhibition: -2%
[2]; at 11.0 µM
  growth inhibition: -1%
[2]; at 33.0 µM
  growth inhibition: -4%
[2]; at 100.0 µM
  growth inhibition: -4%
[3]; at 1.2 µM
  growth inhibition: 3%
[3]; at 3.7 µM
  growth inhibition: 3%
[3]; at 11.0 µM
  growth inhibition: 13%
[3]; at 33.0 µM
  growth inhibition: 26%
[3]; at 100.0 µM
  growth inhibition: 78% (active)
[4]; at 1.2 µM
  growth inhibition: -3%
[4]; at 3.7 µM
  growth inhibition: -2%
[4]; at 11.0 µM
  growth inhibition: -3%
[4]; at 33.0 µM
  growth inhibition: -2%
[4]; at 100.0 µM
  growth inhibition: 7%
[5]; at 1.2 µM
  growth inhibition: -1%
[5]; at 3.7 µM
  growth inhibition: -1%
[5]; [17]
  growth inhibition: 7%
[5]; at 11.0 µM
  growth inhibition: 4%
[5]; at 33.0 µM
  growth inhibition: 7%
[5]; [18]
  growth inhibition: -4%
[5]; at 50.0 µM
  growth inhibition: -7%
[5]; at 100.0 µM
  growth inhibition: -6%
[6]; at 1.2 µM
  growth inhibition: -7%
[6]; at 3.7 µM
  growth inhibition: -5%
[6]; [17]
  growth inhibition: -5%
[6]; at 11.0 µM
  growth inhibition: -3%
[6]; at 33.0 µM
  growth inhibition: 0%
[6]; [18]
  growth inhibition: -4%
[6]; at 50.0 µM
  growth inhibition: 28.4%
[6]; at 100.0 µM
  growth inhibition: 6%
[7]; at 1.2 µM
  growth inhibition: -1%
[7]; at 3.7 µM
  growth inhibition: -2%
[7]; at 11.0 µM
  growth inhibition: 1%
[7]; at 33.0 µM
  growth inhibition: 8%
[7]; at 100.0 µM
  growth inhibition: 5%
[8]; [17]
  growth inhibition: -1%
[8]; [18]
  growth inhibition: 33%
[8]; at 50.0 µM
  growth inhibition: 36.5%
[9]; at 1.2 µM
  growth inhibition: -2%
[9]; at 3.7 µM
  growth inhibition: -5%
[9]; at 11.0 µM
  growth inhibition: -5%
[9]; at 33.0 µM
  growth inhibition: -4%
[9]; at 100.0 µM
  growth inhibition: 4%
[10]; [17]
  growth inhibition: -7%
[10]; [18]
  growth inhibition: 13%
[10]; at 50.0 µM
  growth inhibition: -99%
[11]; at 1.2 µM
  growth inhibition: 0%
[11]; at 3.7 µM
  growth inhibition: 2%
[11]; [17]
  growth inhibition: 1%
[11]; at 11.0 µM
  growth inhibition: 6%
[11]; at 33.0 µM
  growth inhibition: 11%
[11]; [18]
  growth inhibition: 7%
[11]; at 50.0 µM
  growth inhibition: 52.4%
[11]; at 100.0 µM
  growth inhibition: 14%
[12]; at 1.2 µM
  growth inhibition: -3%
[12]; at 3.7 µM
  growth inhibition: -4%
[12]; at 11.0 µM
  growth inhibition: -3%
[12]; at 33.0 µM
  growth inhibition: -3%
[12]; at 100.0 µM
  growth inhibition: 1%
[13]; at 1.2 µM
  growth inhibition: -2%
[13]; at 3.7 µM
  growth inhibition: 1%
[13]; at 11.0 µM
  growth inhibition: 5%
[13]; at 33.0 µM
  growth inhibition: 10%
[13]; at 100.0 µM
  growth inhibition: 18%
[14]; at 1.2 µM
  growth inhibition: -1%
[14]; at 3.7 µM
  growth inhibition: 2%
[14]; at 11.0 µM
  growth inhibition: 2%
[14]; at 33.0 µM
  growth inhibition: 8%
[14]; at 100.0 µM
  growth inhibition: 17%
[15]; [17]
  growth inhibition: -6%
[15]; [18]
  growth inhibition: 64%
[15]; at 50.0 µM
  growth inhibition: 44.4%
[16]; at 1.2 µM
  growth inhibition: 1%
[16]; at 3.7 µM
  growth inhibition: 3%
[16]; at 11.0 µM
  growth inhibition: 2%
[16]; at 33.0 µM
  growth inhibition: 8%
[16]; at 100.0 µM
  growth inhibition: 14%

## CCCCc1ccc(-n2c(C)c(COC(=O)NC)c(COC(=O)NC)c2C)cc1
[1]; at 1.2 µM
  growth inhibition: -40%
[1]; at 3.7 µM
  growth inhibition: -10%
[1]; at 11.0 µM
  growth inhibition: 5%
[1]; at 33.0 µM
  growth inhibition: 98% (active)
[1]; at 100.0 µM
  growth inhibition: 93% (active)
[2]; at 1.2 µM
  growth inhibition: -48%
[2]; at 3.7 µM
  growth inhibition: -44%
[2]; at 11.0 µM
  growth inhibition: -13%
[2]; at 33.0 µM
  growth inhibition: 99% (active)
[2]; at 100.0 µM
  growth inhibition: 91% (active)
[3]; at 1.2 µM
  growth inhibition: -18%
[3]; at 3.7 µM
  growth inhibition: -13%
[3]; at 11.0 µM
  growth inhibition: -6%
[3]; at 33.0 µM
  growth inhibition: 90% (active)
[3]; at 100.0 µM
  growth inhibition: 92% (active)
[4]; at 1.2 µM
  growth inhibition: -43%
[4]; at 3.7 µM
  growth inhibition: -41%
[4]; at 11.0 µM
  growth inhibition: 19%
[4]; at 33.0 µM
  growth inhibition: 99% (active)
[4]; at 100.0 µM
  growth inhibition: 94% (active)
[5]; at 1.2 µM
  growth inhibition: -36%
[5]; at 3.7 µM
  growth inhibition: -30%
[5]; [17]
  growth inhibition: 19%
[5]; at 11.0 µM
  growth inhibition: 31%
[5]; at 33.0 µM
  growth inhibition: 93% (active)
[5]; [18]
  growth inhibition: 95% (active)
[5]; at 50.0 µM
  growth inhibition: 90.6% (active)
[5]; at 100.0 µM
  growth inhibition: 90% (active)
[6]; at 1.2 µM
  growth inhibition: -28%
[6]; at 3.7 µM
  growth inhibition: -21%
[6]; [17]
  growth inhibition: 14%
[6]; at 11.0 µM
  growth inhibition: 24%
[6]; at 33.0 µM
  growth inhibition: 99% (active)
[6]; [18]
  growth inhibition: 98% (active)
[6]; at 50.0 µM
  growth inhibition: 92.6% (active)
[6]; at 100.0 µM
  growth inhibition: 93% (active)
[7]; at 1.2 µM
  growth inhibition: -29%
[7]; at 3.7 µM
  growth inhibition: -11%
[7]; at 11.0 µM
  growth inhibition: 89% (active)
[7]; at 33.0 µM
  growth inhibition: 97% (active)
[7]; at 100.0 µM
  growth inhibition: 89% (active)
[8]; [17]
  growth inhibition: 26%
[8]; [18]
  growth inhibition: 57%
[8]; at 50.0 µM
  growth inhibition: 88.5% (active)
[9]; at 1.2 µM
  growth inhibition: -23%
[9]; at 3.7 µM
  growth inhibition: -1%
[9]; at 11.0 µM
  growth inhibition: 5%
[9]; at 33.0 µM
  growth inhibition: 97% (active)
[9]; at 100.0 µM
  growth inhibition: 94% (active)
[10]; [17]
  growth inhibition: 21%
[10]; [18]
  growth inhibition: -28%
[10]; at 50.0 µM
  growth inhibition: 81.5% (active)
[11]; at 1.2 µM
  growth inhibition: -36%
[11]; at 3.7 µM
  growth inhibition: -39%
[11]; [17]
  growth inhibition: 11%
[11]; at 11.0 µM
  growth inhibition: 56%
[11]; at 33.0 µM
  growth inhibition: 99% (active)
[11]; [18]
  growth inhibition: 4%
[11]; at 50.0 µM
  growth inhibition: 85.5% (active)
[11]; at 100.0 µM
  growth inhibition: 88% (active)
[12]; at 1.2 µM
  growth inhibition: -24%
[12]; at 3.7 µM
  growth inhibition: -10%
[12]; at 11.0 µM
  growth inhibition: 5%
[12]; at 33.0 µM
  growth inhibition: 98% (active)
[12]; at 100.0 µM
  growth inhibition: 94% (active)
[13]; at 1.2 µM
  growth inhibition: -39%
[13]; at 3.7 µM
  growth inhibition: -18%
[13]; at 11.0 µM
  growth inhibition: 83% (active)
[13]; at 33.0 µM
  growth inhibition: 97% (active)
[13]; at 100.0 µM
  growth inhibition: 87% (active)
[14]; at 1.2 µM
  growth inhibition: -3%
[14]; at 3.7 µM
  growth inhibition: -2%
[14]; at 11.0 µM
  growth inhibition: 47%
[14]; at 33.0 µM
  growth inhibition: 98% (active)
[14]; at 100.0 µM
  growth inhibition: 91% (active)
[15]; [17]
  growth inhibition: 18%
[15]; [18]
  growth inhibition: 98% (active)
[15]; at 50.0 µM
  growth inhibition: 91.2% (active)
[16]; at 1.2 µM
  growth inhibition: -27%
[16]; at 3.7 µM
  growth inhibition: -1%
[16]; at 11.0 µM
  growth inhibition: 59%
[16]; at 33.0 µM
  growth inhibition: 95% (active)
[16]; at 100.0 µM
  growth inhibition: 77% (active)
